In PubChem BioAssay (Tox21) one finds Potency and outcome data, which are given here for nine compounds.

Records with an inconclusive call do not appear. Calls of active or inactive are those of the source. Unless noted, calls come from the whole dose curve; as a rule, active = well fitted curve in the direction sought with a large enough effect in the repeat runs; inconclusive = weak or mixed curves; inactive = no such curve, though single readings can be large; an effect the other way counts as inactive or inconclusive.

The nature of assay [1]: qHTS assay to test for compound auto fluorescence at 460 nm (blue) in HEK293 cell free culture (AID 720681). In a few lines: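 Test compounds were pinned into cell-free culture medium (DMEM with 10% FBS) and fluorescence was read directly at Ex/Em 405/460 nm. Signals were expressed as fluorescence equivalents of triamterene, with DMSO vehicle as control.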
A general note: Quantitative high-throughput screening tests each substance at several concentrations.

A short description of assay [2]: qHTS assay to test for compound auto fluorescence at 535 nm (green) in HEK293 cell free culture (AID 720682). The method in brief:
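Intrinsic compound fluorescence is measured in culture medium containing 10% FBS, with excitation at 485 nm and detection at 535 nm, referenced to fluorescein.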

The nature of assay [3]: qHTS assay to test for compound auto fluorescence at 590 nm (red) in HepG2 cell free culture (AID 720684). The method in brief: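 Readout: intrinsic compound fluorescence at 590 nm emission after 540 nm excitation, scaled to Rose Bengal sodium. Matrix was cell-free MEM with 10% FBS; DMSO vehicle wells served as control.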
Assay [4] is described as follows: qHTS assay to test for compound auto fluorescence at 460 nm (blue) in HepG2 cell free culture (AID 720685). The method in brief:
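Cell-free plates of MEM plus 10% FBS received 23 nL compound or DMSO vehicle; blue-channel (405/460 nm) intensity scored against triamterene as reference fluorophore.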

Assay [5] in a line: qHTS assay to test for compound auto fluorescence at 535 nm (green) in HepG2 cell free culture (AID 720686).
Assay [6] in a line: qHTS assay to test for compound auto fluorescence at 460 nm (blue) in HepG2 cells (AID 720687). In a few lines: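 Cells (2,000/well in MEM with 10% FBS) attached overnight at 37 C, then were exposed to compound or DMSO for 1 hr at 37 C, 5% CO2. Fluorescence read at Ex/Em 405/460 nm, expressed as triamterene-equivalent signal.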
Assay [7] addresses Glucocorticoid receptor (Homo sapiens) (UniProt P04150). Put plainly: qHTS assay to identify small molecule agonists of the glucocorticoid receptor (GR) signaling pathway (AID 720691; active = well fitted activation curve with a large enough effect in the signal ratio in the repeat runs, not every such curve was filed as active; the % refers to the signal ratio). The note with it: GR-bla HeLa, beta-lactamase reporter ratio, 18 h; activation: at 62.4 µM (top of the series). The method in brief:
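Steps: seed GR-bla HeLa cells, incubate 4 h at 37 C/5% CO2; pin-transfer DMSO-dissolved compounds; incubate 18 h at 37 C; add LiveBLAzer B/G FRET substrate; after 2 h at room temperature, measure fluorescence.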

Assay [8] shares this target. Put plainly: qHTS assay to identify small molecule antagonists of the glucocorticoid receptor (GR) signaling pathway (AID 720692; active = well fitted inhibition curve with a large enough effect in the signal ratio in the repeat runs, not every such curve was filed as active; the % refers to the signal ratio; note: potency is the fitted concentration of half-maximal effect). In a few lines: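 Antagonism was scored as loss of dexamethasone-driven (5 nM final) reporter signal in HeLa cells bearing a glucocorticoid response element–beta-lactamase construct, after 18 h compound exposure at 37 C and 2 h FRET substrate loading.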

Assay [9] is described as follows: qHTS assay to identify small molecule antagonists of the glucocorticoid receptor (GR) signaling pathway - cell viability counter screen (AID 720693). Note: nearly all actives have a fitted effect of over 55% in size.
A short description of assay [10]: qHTS assay for identifying genotoxic compounds that show differential cytotoxicity against isogenic chicken DT40 cell lines with known DNA damage response pathways - wild type cell line (AID 743012). Note: nearly all actives have a fitted effect of over 60% in size. Note: potency is the fitted concentration of half-maximal effect. The method in brief:
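Cytotoxicity in repair-proficient parental chicken DT40 cells serves as the comparator for Rad54/Ku70- and Rev3-deficient lines. Cells were exposed to compounds for 40 h at 37 C/5% CO2, and ATP-based luminescence (CellTiter-Glo) measured viability.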

The nature of assay [11]: qHTS assay for identifying genotoxic compounds that show differential cytotoxicity against isogenic chicken DT40 cell lines with known DNA damage response pathways - Rev3 mutant cell line (AID 743014). Note: nearly all actives have a fitted effect of over 55% in size. Note: potency is the fitted concentration of half-maximal effect.
A short description of assay [12]: qHTS assay for identifying genotoxic compounds that show differential cytotoxicity against isogenic chicken DT40 cell lines with known DNA damage response pathways - Rad54/Ku70 mutant cell line (AID 743015). Note: nearly all actives have a fitted effect of over 60% in size. Note: potency is the fitted concentration of half-maximal effect.
A short description of assay [13]: qHTS assay to identify small molecule antagonists of the androgen receptor (AR) signaling pathway - cell viability counter screen (AID 743033; note: nearly all actives have a fitted effect of over 45% in size).
Assay [14] has as its target Androgen receptor (Homo sapiens) (UniProt P10275). Put plainly: qHTS assay to identify small molecule antagonists of the androgen receptor (AR) signaling pathway (AID 743035; active = well fitted inhibition curve with a large enough effect in the signal ratio in the repeat runs, not every such curve was filed as active; the % refers to the signal ratio). The method in brief: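 Steps: seed AR-UAS-bla GripTite HEK293 cells, incubate 4 h at 37C; pin in test compound, then add agonist R1881; incubate 16 h at 37C; add LiveBLAzer B/G FRET substrate, 2 h at room temperature; read fluorescence.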

Assay [15] has the same target. As to the kind of experiment: qHTS assay to identify small molecule agonists of the androgen receptor (AR) signaling pathway (AID 743036; active = well fitted activation curve with a large enough effect in the signal ratio in the repeat runs, with a control signal flat, not every such curve was filed as active; the % refers to the signal ratio). The method in brief: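 Agonist activity was scored by beta-lactamase reporter fluorescence in stably transfected HEK293 cells exposed to compounds for 16 h at 37C and 5% CO2. Substrate loading took 2 h at room temperature.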
Assay [16] has the same target. As to the kind of experiment: qHTS assay to identify small molecule agonists of the androgen receptor (AR) signaling pathway using the MDA cell line (AID 743040; note: nearly all actives have a fitted effect of over 20% in size). In a few lines: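 Agonist activity is measured as luciferase luminescence in human MDA-kb2 cells whose MMTV reporter responds to both AR and GR. Compounds in DMSO incubate 16 h at 37C, 0% CO2, and ONE-Glo is read after 30 min.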

For assay [17] the target is unchanged. Put plainly: qHTS assay to identify small molecule antagonists of the androgen receptor (AR) signaling pathway using the MDA cell line (AID 743042; note: nearly all actives have a fitted effect of over 55% in size; note: potency is the fitted concentration of half-maximal effect). The method in brief:
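MDA-kb2 cells (human breast carcinoma, stably carrying an MMTV-luciferase reporter responsive to AR and GR) were plated at 3,000 cells/well and preincubated 5 hr at 37C, then given compound plus R1881 agonist for 16 h. ONE-Glo luminescence was read.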

Assay [18] can be described thus: qHTS assay to test for compound auto fluorescence at 590 nm (red) in HEK293 cell free culture (AID 720683). The method in brief: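 Tox21 10K library compounds were pinned into cell-free DMEM with 10% FBS and fluorescence was read at excitation 540 nm. Activity is expressed as Rose Bengal sodium equivalency.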
A short description of assay [19]: qHTS assay to identify small molecule antagonists of the androgen receptor (AR) signaling pathway using the MDA cell line - cell viability counter screen (AID 743041; note: nearly all actives have a fitted effect of over 45% in size). In a few lines:
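qHTS viability read-out; MDA-kb2 AR-luc; R1881-stimulated; 16 h exposure at 37C, 0% CO2; CellTiter-Fluor, 30 min; fluorescence intensity.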

Sequence of Glucocorticoid receptor (Homo sapiens) (P04150 whole entry, looked up): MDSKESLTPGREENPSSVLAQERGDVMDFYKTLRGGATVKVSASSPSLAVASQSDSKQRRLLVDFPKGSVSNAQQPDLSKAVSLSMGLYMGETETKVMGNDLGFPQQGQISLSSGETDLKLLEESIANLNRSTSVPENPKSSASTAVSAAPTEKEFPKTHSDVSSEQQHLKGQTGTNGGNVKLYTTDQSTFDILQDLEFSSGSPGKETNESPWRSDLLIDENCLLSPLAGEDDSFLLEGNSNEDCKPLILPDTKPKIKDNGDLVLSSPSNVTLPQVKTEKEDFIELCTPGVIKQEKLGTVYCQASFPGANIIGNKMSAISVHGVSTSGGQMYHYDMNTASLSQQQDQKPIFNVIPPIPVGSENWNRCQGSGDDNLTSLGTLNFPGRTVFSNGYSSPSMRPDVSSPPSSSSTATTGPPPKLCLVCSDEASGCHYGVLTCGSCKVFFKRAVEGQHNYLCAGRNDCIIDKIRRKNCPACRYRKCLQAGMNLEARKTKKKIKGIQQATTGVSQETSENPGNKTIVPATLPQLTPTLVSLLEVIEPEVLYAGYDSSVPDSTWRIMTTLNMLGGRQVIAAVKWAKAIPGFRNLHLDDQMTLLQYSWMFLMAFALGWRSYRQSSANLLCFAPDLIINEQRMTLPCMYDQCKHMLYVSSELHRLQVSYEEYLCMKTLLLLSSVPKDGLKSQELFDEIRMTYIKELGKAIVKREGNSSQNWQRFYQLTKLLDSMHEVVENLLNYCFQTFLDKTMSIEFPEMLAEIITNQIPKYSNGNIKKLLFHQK
Sequence of Androgen receptor (Homo sapiens) (P10275 whole entry, looked up): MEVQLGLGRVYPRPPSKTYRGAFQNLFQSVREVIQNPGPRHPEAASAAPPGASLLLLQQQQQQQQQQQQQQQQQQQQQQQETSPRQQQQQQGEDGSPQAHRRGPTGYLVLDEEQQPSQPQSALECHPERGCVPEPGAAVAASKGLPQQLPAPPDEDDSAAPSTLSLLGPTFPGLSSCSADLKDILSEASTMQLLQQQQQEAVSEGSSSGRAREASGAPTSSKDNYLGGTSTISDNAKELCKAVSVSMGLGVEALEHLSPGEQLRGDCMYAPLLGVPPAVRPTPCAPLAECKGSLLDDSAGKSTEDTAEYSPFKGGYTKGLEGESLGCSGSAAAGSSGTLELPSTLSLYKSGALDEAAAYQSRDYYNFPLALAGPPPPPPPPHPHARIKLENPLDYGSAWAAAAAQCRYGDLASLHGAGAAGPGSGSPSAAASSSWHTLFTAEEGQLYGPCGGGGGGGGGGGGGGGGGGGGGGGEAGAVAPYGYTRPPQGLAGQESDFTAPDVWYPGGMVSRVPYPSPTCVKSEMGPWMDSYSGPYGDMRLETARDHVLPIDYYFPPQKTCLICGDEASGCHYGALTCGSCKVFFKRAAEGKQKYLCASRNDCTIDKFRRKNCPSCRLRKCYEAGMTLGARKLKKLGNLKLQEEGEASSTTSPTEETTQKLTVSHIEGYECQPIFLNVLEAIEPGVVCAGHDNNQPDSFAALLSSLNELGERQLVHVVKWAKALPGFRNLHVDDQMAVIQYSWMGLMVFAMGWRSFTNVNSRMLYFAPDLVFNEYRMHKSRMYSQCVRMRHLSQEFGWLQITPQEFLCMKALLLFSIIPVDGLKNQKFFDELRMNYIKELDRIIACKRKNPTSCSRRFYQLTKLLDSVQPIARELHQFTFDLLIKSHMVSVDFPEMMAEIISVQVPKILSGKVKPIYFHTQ

On to `O=C(Cc1cccs1)N[C@@H]1C(=O)N2C(C(=O)[O-])=C(C[n+]3ccccc3)CS[C@H]12`, for which the Potency result in assay [1], in assay [2], in assay [3], in assay [5], in assay [7] and in assay [8] was “inactive” each time. The Potency entry in assay [9], in assay [10], in assay [11], in [12], in [13] and in assay [14] was “inactive” each time. Further, the Potency entry in assay [15], in [16] and in assay [17] was “inactive” in each case. For the same compound, the outcome in assay [4] and in assay [6] was inactive.

For the compound `CN(CC(=O)N1CCOCC1)Cc1c(Cl)cccc1NC(=O)c1ccccc1`, the Potency result in assay [1], in assay [2], in assay [18], in assay [3], in [5] and in assay [7] was “inactive” in each case. In addition, the Potency entry in assay [8], in assay [9], in [13] and in assay [19] was “inactive” throughout. In addition, the call in assay [4] and in assay [6] was inactive. In [10], the Potency was 23.7 µM (active).

Consider `O=C(O[C@H]1CN2CCC1CC2)N1CCc2ccccc2[C@@H]1c1ccccc1`, for which the Potency result in [1], in assay [2], in [18], in [3], in assay [5] and in assay [7] was “inactive” in each case. Further, the Potency result in assay [8], in assay [9], in assay [13] and in assay [19] was “inactive” each time. For the same compound, the call in [4] and in assay [6] was inactive. For the same compound, the Potency in assay [10] is 11.9 µM (active); in assay [11] it was 26.6 µM (active); in [12], 26.6 µM (active).

As to `CC1=C(/C=C/C(C)=C/C=C/C(C)=C/C=C/C=C(C)/C=C/C=C(C)/C=C/C2=C(C)C[C@@H](O)CC2(C)C)C(C)(C)C[C@H](O)C1`, the Potency entry in assay [1], in [2], in [18], in assay [3], in [5] and in assay [7] was “inactive” each time. Moreover, the Potency result in assay [13], in assay [16] and in assay [19] was “inactive” each time. Besides, the compound was classed as inactive in [6]. In addition, the Potency was 23.9 µM (active) in assay [8]; 7.5 µM (active) in assay [10]; 13.3 µM (active) in assay [11]; 11.9 µM (active) in assay [12]; 29.8 µM (active) in [17].

As for `NCCCC[C@H](NC(=O)[C@@H]1CCCN1C(=O)[C@@H]1CSSC[C@H](N)C(=O)N[C@@H](Cc2ccccc2)C(=O)N[C@@H](Cc2ccccc2)C(=O)N[C@@H](CCC(N)=O)C(=O)N[C@@H](CC(N)=O)C(=O)N1)C(=O)NCC(N)=O`, the Potency result in assay [1], in assay [2], in assay [18], in assay [3], in assay [5] and in assay [7] was “inactive” in each case. Also, the Potency result in assay [8], in assay [9], in [10], in [11], in [12] and in assay [13] was “inactive” in each case. Moreover, in assay [19], the Potency result was “inactive”. The outcome in assay [4] and in assay [6] was inactive.

As for `CC(Oc1ccccc1)C(=O)N[C@@H]1C(=O)N2[C@@H]1SC(C)(C)[C@@H]2C(=O)O` (some centres not stated), the Potency entry in [1], in assay [2], in assay [18], in assay [3], in [5] and in assay [7] was “inactive” in each case. Also, the Potency entry in assay [9], in [12] and in assay [19] was “inactive” each time. Further, the result in assay [4] and in assay [6] was inactive.

`Oc1cc(O)cc(O)c1`: the Potency result in assay [1], in assay [2], in [18], in assay [3], in assay [5] and in assay [7] was “inactive” each time. The Potency entry in [9], in assay [10], in [11], in assay [12], in assay [13] and in assay [14] was “inactive” in each case. For the same compound, the Potency entry in [16], in assay [19] and in assay [17] was “inactive” in each case. The call in assay [4] and in [6] was inactive.

Turning to `CCCCCCCCCCCCCCCCCC(=O)OC[C@@H](O)[C@H]1OC[C@H](O)[C@H]1O`, the Potency entry in assay [1], in assay [2], in [18], in assay [3], in assay [5] and in assay [7] was “inactive” throughout. Moreover, the Potency result in assay [8], in [9], in assay [10], in assay [12], in assay [13] and in assay [14] was “inactive” in each case. Also, the Potency entry in assay [15], in assay [16], in assay [19] and in [17] was “inactive” each time. The call in assay [4] and in [6] was inactive.

Turning to `CCCCCCCC(=O)CC[C@@H]1[C@@H](C/C=C\CCCC(=O)OC(C)C)[C@@H](O)C[C@H]1O`, the Potency entry in [1], in [2], in assay [18], in [3], in assay [5] and in assay [19] was “inactive” in each case. Further, the call in assay [4] and in assay [6] was inactive. The Potency was 8.41 µM (active) in [10], 21.1 µM (active) in [11] and 13.3 µM (active) in [12].
